# Cycloheximide cs: affects cycloheximide protein synthesis inhibition readout, counter-screen | max response, % | actives 12% (n = 300,000) | AID 2314 | cell reporter, cycloheximide protein synthesis inhibition counterscreen; in the data active means max response mostly above about 13%, no sharp cut-off; inactive means mostly below about 14%; further: read at 38.3 µM for the half of the compounds with a filed dose
# Pf growth 96h: P. falciparum growth inhibition at 96 hours | P. falciparum luciferase reporter growth, 96 h | actives 6.9% (n = 320,000) | Potency, µM (series often up to 28.7 µM), usual class: inhibitors
#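 Two-generation exposure (96 h) targets delayed-death phenotype. Reporter parasites carrying integrated firefly luciferase, in red cells at 2% hematocrit and 0.05% parasitemia final, kept at 37 C, 5% CO2; luminescence loss indicates inhibition.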
# Shiga toxin inh: Shiga toxin inhibition; Vero cells, Shiga toxin protein synthesis inhibition reporter; inhibition, % at 38.7 µM; actives 9.2% (n = 290,000); in the data active means inhibition mostly above about 28%, no sharp cut-off; inactive means mostly below about 43%
# Pf growth 48h: inhibits P. falciparum growth in the first generation, 48 h; actives 5.9% (n = 310,000); Potency, µM (highest dose often 28.7 µM), hits mostly inhibitors; P. falciparum luciferase growth in erythrocytes, 48 h
#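 Compounds are pin-transferred into medium, infected erythrocytes (2% hematocrit, 0.1% parasitemia final) are added, and plates sit one parasite generation at 37 C in 5% CO2. Detection reagent is then added and luminescence measured.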
# A number is an active result; i = inactive; ? = inconclusive; nt = not tested or not shown; [ ] = dose if it differs, or a comment. Sampled rows, rich in hits. Any-hit rate of the full collection: about 21%. Unless noted, the call rests on the fitted dose curve; in most records, active means well fitted inhibition curve with a large enough effect; inconclusive means small, poorly fitted or top-dose-only effect, or another doubt; inactive means no such curve, though single readings can be large or run the other way.
SMILES,Cycloheximide cs,Pf growth 96h,Shiga toxin inh,Pf growth 48h
O=C(OCC#CCSc1nnc(-c2cccc3ccccc23)o1)c1cccc2[nH]ccc12,nt,i,nt,?
Cc1ccc(C(=O)Nc2ccn(Cc3ccc(F)cc3)n2)o1,25,i,56,i
NNC(=O)c1ccc(COc2ccc3ccccc3c2)cc1,34.8,?,45.4,?
COc1ccc(S(=O)(=O)NC2CCCCC2)cc1-n1cnnn1,i,2.62µM,i,i
Cc1cc(Cl)ccc1OCC(=O)OCC(=O)c1c(N)n(C)c(=O)n(C)c1=O,nt,i,nt,i
O=c1c(Cl)c2oc3ccccc3nc-2c2ccccc12,i,i,i,13.1µM
OCC1(CCc2ccccc2)CCCN(CCCc2ccccc2)C1 (configuration not stated),i,i,i,?
Cc1ccc(C(=O)N(CC(=O)NC2CCCC2)c2ccccc2C)s1,i,i,i,i
CCN1CCN(C2=C(NS(=O)(=O)c3ccccc3)C(=O)c3ccccc3C2=O)CC1,12,2.9µM,i,5.9µM
C[n+]1cc2c3c(ccc2c2ccc4cc5c(cc4c21)OCO5)OCO3,i,i,i,i
COc1ccc(-c2nc(C#N)c(NCCCN3CCOCC3)o2)cc1,i,i,i,i
Cc1cc(C)cc(NC(=O)N(CCC#N)Cc2cccs2)c1,i,i,i,i
CCOC(=O)CSc1ccc(C(=O)NCCCN2CCOCC2)cc1[N+](=O)[O-],i,?,i,i
COC(=O)C[C@@](O)(CCC(C)(C)O)C(=O)O[C@@H]1C(OC)=C[C@]23CCCN2CCc2cc4c(cc2[C@@H]13)OCO4,i,nt,i,nt
COc1cc(C(=O)N[C@H](C(=O)NC2CCCCCC2)C(C)C)cc(OC)c1OC,i,12µM,i,nt
COc1ccc(CCn2c(=N)c(C(=O)NCc3ccco3)cc3c(=O)n4ccccc4nc32)cc1,i,?,i,2.9µM
CCOC(=O)C1CCN(C(=S)Nc2cccc(C)c2C)CC1,i,i,i,i
O=C(NCCS(=O)(=O)N1CCN(c2ccccc2F)CC1)c1cccs1,nt,i,nt,?
O=C(CSc1ncc(-c2ccccc2)n1-c1ccccc1)NCc1ccco1,i,i,i,i
COc1ccc(-c2oc3ccccc3c2C#CC(C)(C)O)cc1,nt,1.9µM,nt,?
C=CCNC(=O)c1ccc(NC(=O)C2=CSCCO2)cc1,23,i,i,i
CC(C)(/C=N/NC(=O)CSCc1ccc(Cl)cc1)CCC#N,i,i,i,i
CC(C)CC(NC(=O)C1CCC(C)CC1)C(=O)Nc1ccccn1 (configuration not stated),27,?,131,i
Cn1c(N)c(C(=O)COC(=O)CC(NC(=O)c2ccccc2Cl)c2ccccc2)c(=O)n(C)c1=O (configuration not stated),i,?,i,1.3µM
CC(=O)N1CCN(c2ccc(NC(=O)c3ccc(N4CCCC4)c([N+](=O)[O-])c3)cc2Cl)CC1,i,?,i,12µM
SMILES,Cycloheximide cs,Pf growth 96h,Shiga toxin inh,Pf growth 48h
CC(/C=C/C=C/c1ccccc1)=N\NC(=O)c1cccnc1,i,?,i,i
CC(C)COc1ccc(C(=O)N/N=C/c2ccoc2)cc1,27,5.9µM,83,i
CN(C)S(=O)(=O)c1ccc(C(=O)NCc2nnc(SCC(=O)N3CCCC3)o2)cc1,i,i,i,i
CN1CCN(c2ccc(S(=O)(=O)N3CCCCC3)cc2NC(=O)Cc2ccc(Cl)cc2)CC1,i,?,i,?
CCCCCN(C(=O)CCC(=O)OCC(=O)N(C)Cc1ccc(C)cc1)c1c(N)n(CCCC)c(=O)[nH]c1=O,i,i,i,i
Cc1ccc(S(=O)(=O)c2nc(S(=O)(=O)c3ccccc3)sc2N2CCN(C)CC2)cc1,i,?,i,?
CC(C)CC(=O)C1=C(O)C(=O)N(Cc2ccccc2)C1c1ccccc1 (configuration not stated),i,i,nt,i
O=C(CN1C(=O)NC2(CCCC2)C1=O)Nc1cc(Cl)ccc1N1CCCCC1,i,13µM,i,?
NS(=O)(=O)c1cccc(NC(=O)CSc2nc3ccccc3c(=O)n2CC2CCCO2)c1 (configuration not stated),nt,i,nt,i
O=C(CCCNC(=O)c1ccc(Cl)cc1)Nc1ccc(Br)cc1,i,i,i,i
Cc1ccc(C(c2nnnn2C2CCCC2)N2c3ccccc3CC2C)cc1 (configuration not stated),i,?,i,13µM
Cc1ccc(C(=O)OCN2C(=O)c3ccccc3C2=O)cc1S(=O)(=O)N1CCOCC1,nt,i,nt,i
Cn1c(N)c(C(=O)CSc2n[nH]c(N)n2)c(=O)n(C)c1=O,nt,i,nt,i
Cc1cc(C(F)(F)F)c2c(=O)[nH]c(=O)n(Cc3ccccc3)c2n1,i,?,i,i
Cc1ccc(S(=O)(=O)NCCC(=O)OCC(=O)N2CCCC2=O)cc1C,nt,i,nt,i
O=C(CN1CCOCC1)NCCc1ccccc1,i,10µM,i,i
C=CCNC(=O)CSc1nnc(-c2ccncc2)n1CCc1ccccc1,i,12µM,i,i
NS(=O)(=O)c1ccc(Nc2ccc([N+](=O)[O-])c3nonc23)cc1,i,9.3µM,i,?
CCN(CCn1cccn1)Cc1cn[nH]c1-c1ccc(-c2ccccc2)cc1,i,i,i,2.9µM
COc1cccc(-n2ccnc2SCC(=O)Nc2nccs2)c1,21.4,i,i,i
O=C(COc1ccc2ccccc2c1)NC1=NCCS1,43.3,nt,107.4,i
CC(C)Oc1cccc(C(=O)C2CCCN(C(=O)c3ccoc3)C2)c1 (configuration not stated),16,i,26,i
CCc1nn(CC(=O)NCCCN2CCN(CC)CC2)c(=O)c2cc3occc3n12,i,?,i,i
Cc1ccc(NC(=O)NC(=S)NC(=O)c2ccccc2)cc1,48,i,88,i
CCOc1ccccc1N1CCN(C(=O)c2cc(S(=O)(=O)N(C)C)ccc2N2CCCC2)CC1,nt,?,nt,10µM
SMILES,Cycloheximide cs,Pf growth 96h,Shiga toxin inh,Pf growth 48h
CN(C)C(=O)c1ccc(NC(=O)COc2cccc3c2OC(C)(C)C3)cc1,nt,i,nt,?
CC(=O)Nc1ccc2nc(C3CCCCC3)[nH]c2c1,i,?,i,i
CCCCc1c(C)nc(N2CCCC2)[nH]c1=O,i,4.7µM,i,6.6µM
O=C(Nc1ccc(F)cc1F)c1cccnc1,i,?,i,nt
Oc1ccccc1-c1nc2cnccn2c1Nc1ccc2c(c1)OCCO2,30,nt,51,?
CCC(C(=O)NCc1ccco1)N(C(=O)CNS(=O)(=O)c1ccccc1)C1CCCCC1 (configuration not stated),i,6.57µM,i,nt
O=C(O)C1CCC(=O)N1C(=O)OCc1ccccc1 (configuration not stated),i,i,i,i
Cc1ccc(CN2C(=O)CSC2c2ccccc2F)cc1 (configuration not stated),i,i,i,i
O=C(COc1ccccc1)N/N=C/c1ccc([N+](=O)[O-])o1,11,10µM,i,8.3µM
O=C(Nc1ccc(S(=O)(=O)Nc2ncccn2)cc1)c1ccccc1,i,1.17µM,i,i
CCOc1ccc(-c2ccc(SCC)nn2)cc1,29,?,75,i
Cn1c(/C=C/c2ccc(Cl)cc2)c([N+](=O)[O-])c(=O)n(C)c1=O,i,i,i,?
COc1ncnc(OC)c1S(=O)(=O)Nc1ccc(C(F)(F)F)cc1,i,i,i,i
Cc1[nH]c(/C=C2/C(=O)Nc3ccc(S(=O)(=O)Cc4c(Cl)cccc4Cl)cc32)c(C)c1C(=O)N1CCCC1CN1CCCC1 (configuration not stated),i,nt,i,nt
COc1ccc(/C=N/Nc2nnc(-c3ncc[nH]3)c3ccccc23)cc1,25,i,78,i
CN1CCN(C(=O)c2cc([N+](=O)[O-])ccc2Cl)CC1,i,?,i,i
CCC(=O)N1CCN(c2ccccc2NC(=O)Cc2ccc(Cl)cc2)CC1,i,i,i,i
O=S(=O)(c1ccc(NC(=S)N/N=C/c2c3ccccc3cc3ccccc23)cc1)N1CCOCC1,i,?,i,3.3µM
Cc1cc(CN(C)C(=O)CC2C(=O)NCCN2Cc2ccc(F)c(F)c2)on1 (configuration not stated),i,i,i,i
O=C(CCn1cccc(C(F)(F)F)c1=O)Nc1cccc(C(F)(F)F)c1,i,i,i,i
